{"source": "PubChem BioAssay AID1224897", "about": "(Sanford-Burnham Center for Chemical Genomics, 2016)", "target": "Hepatocyte nuclear factor 4-alpha (Homo sapiens) (UniProt P41235)", "sequence (P41235 whole entry, looked up)": "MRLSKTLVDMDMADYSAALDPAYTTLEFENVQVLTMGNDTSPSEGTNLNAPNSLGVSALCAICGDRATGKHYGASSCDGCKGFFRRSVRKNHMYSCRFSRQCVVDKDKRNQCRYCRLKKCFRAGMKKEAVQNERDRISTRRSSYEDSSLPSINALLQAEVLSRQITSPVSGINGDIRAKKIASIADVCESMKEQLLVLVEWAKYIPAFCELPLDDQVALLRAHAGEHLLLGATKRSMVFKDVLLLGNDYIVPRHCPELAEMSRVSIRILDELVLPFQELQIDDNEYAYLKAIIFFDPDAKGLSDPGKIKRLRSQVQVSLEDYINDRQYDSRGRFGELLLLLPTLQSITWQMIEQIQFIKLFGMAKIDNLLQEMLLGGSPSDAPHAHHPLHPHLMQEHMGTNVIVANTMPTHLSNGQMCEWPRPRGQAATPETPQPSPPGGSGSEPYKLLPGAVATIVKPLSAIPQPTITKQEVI", "experiment": "change in HNF4A binding to DNA, retest, confirmation, biochemical, fluorescence polarization, FITC-DNA (AID 1224897)", "conditions": "1 h, at 12.5 µM, stronger effect = higher value", "note": "Some of the results follow. Activity calls are given as the source filed them. How the calls were made is not given here."}
{"smiles": "COc1ccccc1N=Nc1c(O)[nH]c(=S)[nH]c1=O", "values": [{"measurement": "activity change", "result": "112% (active)"}]}
